The structures appear in SMILES notation. The source made the active and inactive calls.

Assay [1] relates to PRMT1 (protein arginine N-methyltransferase 1). The assay is described as follows: PRMT1 binders on small-molecule microarrays, primary screen, biochemical, small-molecule microarray, 635 nm fluorescence (AID 1088).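 Also: binding of Prmt1 protein to compounds spotted on small-molecule microarray slides.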 The conditions noted are these: small-molecule microarray binding, higher = more signal.
Assay [2] is described as follows: yeast growth modulation, basal conditions, primary screen, YJM789 clinical isolate, OD600, 24 h (AID 1089).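 Also: growth of clinical yeast isolate S. cerevisiae YJM 789 seeded 1000 cells per well; test concentration not given here.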 Conditions: S. cerevisiae YJM789 growth, higher = more signal, called active from +8 up or from −8 down.
Assay [3] is described as follows: fission yeast growth modulation, primary screen, strain 972, OD600, 24 h, no modulator (AID 1090).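 Also: basal condition with compound alone and no growth modifier present; test concentration not given here.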 Conditions: S. pombe 972 growth, higher = more signal, called active from +8 up or from −8 down.
A short description of assay [4]: S. cerevisiae growth modulation with rapamycin, primary screen, strain BY4716, OD600, 96 h (AID 1091). Also: test concentration not given here. Conditions: higher = more signal, called active from +8 up or from −8 down.
Assay [5] addresses Torsin-1A-interacting protein 2 (Homo sapiens) (UniProt Q8NFQ8). The assay is described as follows: LULL1 binders on small-molecule microarray, primary screen, cell lysate, human LULL1 lysate, 635/667 nm fluorescence (AID 1092).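 Also: probe is lysate of COS7 cells overexpressing human LULL1; score merges per-feature 667 nm fluorescence with signal-to-noise.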 The conditions noted are these: hLULL1 lysate binding, 635 nm fluorescence, higher = more signal.
Assay [6] can be described thus: E. coli growth modulation, two-sided OD650, primary screen, E. coli filamentation project, strain DRC41, 24 h (AID 1093).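 Also: MC1000 strain lacking acrAB efflux and sulA so SOS filamentation is blocked; test concentration not given here.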 Conditions: OD650, 24 h, higher = more signal, called active from +8 up or from −8 down.
The nature of assay [7]: small-molecule microarray binders of probe aLefty2, primary screen, biochemical, biotinylated probe, 635/667 nm fluorescence (AID 1094).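 Also: score merges spot fluorescence near 667 nm with spot signal-to-noise ratio.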 Conditions: higher = more signal.
Assay [8] relates to Noggin (protein binding on small-molecule microarray). The assay can be described thus: Noggin binders on small-molecule microarray, primary screen, biochemical, 635/667 nm fluorescence (AID 1095).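 Also: score merges 667 nm feature fluorescence with signal to noise over triplicate slides.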 Conditions: 635 nm fluorescence, higher = more signal.
Assay [9] deals with Neurogenic locus notch homolog protein 3 (Homo sapiens) (UniProt Q9UM47). The assay is described as follows: NOTCH3 binders on small-molecule microarray, primary screen, biochemical, 635/667 nm fluorescence (AID 1096). Conditions: NOTCH3 binding, 635 nm fluorescence, higher = more signal.
Assay [10] is described as follows: small-molecule microarray binders of probe aEGFR, primary screen, biochemical, biotinylated probe, 635/667 nm fluorescence (AID 1097).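 Also: probe is a biotinylated anti-EGFR antibody binding compounds printed on slides; score combines fluorescence near 667 nm and signal to noise of each spot.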 Conditions: higher = more signal.
In assay [11] the test system is Plasmodium falciparum Sir2 (PF13_0152, Sir2A). The assay is described as follows: pfSir2 binders on small-molecule microarrays, primary screen, biochemical, small-molecule microarray, 635 nm fluorescence (AID 1098).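 Also: score merges spot fluorescence intensity with its signal-to-noise ratio.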 The conditions noted are these: small-molecule microarray binding, fluorescence 635 nm; higher = more signal.
Assay [12] is described as follows: small-molecule microarray binders of probe aDKK1, primary screen, biochemical, biotinylated probe, 635/667 nm fluorescence (AID 1099).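 Also: score merges 667nm spot fluorescence with signal to noise across triplicate slides; reference of the scale not given here.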 The conditions noted are these: higher = more signal.
A short description of assay [13]: small-molecule microarray binders of probe aCHRDL2, primary screen, biochemical, biotinylated probe, 635/667 nm fluorescence (AID 1100). Conditions: higher = more signal.
A short description of assay [14]: splicing luciferase reporter signal modulators, primary screen, spliceosome inhibition project, cell-based, HEK293, splice +/- reporter (AID 1101).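 Also: HEK293 cells carrying a splicing-competent luciferase reporter gene; test concentration not given here.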 The conditions noted are these: luminescence, 24 h, higher = more signal, called active from +8 up or from −8 down.
Assay [15] concerns the target Fibroblast growth factor 10 (Homo sapiens) (UniProt O15520). The assay can be described thus: FGF10 binders on small-molecule microarrays, primary screen, biochemical, small-molecule microarray, 635 nm fluorescence (AID 1102). The conditions noted are these: FGF10 binding, fluorescence 635 nm, higher = more signal.
In assay [16] the test system is glycogen synthase kinase-3 (GSK3A per assay name; protocol says GSK3B). The assay can be described thus: GSK3 binders on small-molecule microarrays, primary screen, biochemical, small-molecule microarray, 635 nm fluorescence, GSK3A (AID 1103). Also: the record names both GSK3A and GSK3B. Conditions: small-molecule microarray binding, fluorescence 635 nm; higher = more signal.
Assay [17] concerns the target Epidermal growth factor receptor (Homo sapiens) (UniProt P00533). The assay can be described thus: EGFR binders on small-molecule microarrays, primary screen, biochemical, small-molecule microarray, 635 nm fluorescence (AID 1104).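 Also: score merges 667 nm emission intensity with spot signal to noise over triplicate slides.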 The conditions noted are these: EGFR binding, higher = more signal.
For assay [18], the target named is Follistatin-related protein 3 (Homo sapiens) (UniProt O95633). The assay is described as follows: FSTL3 binders on small-molecule microarrays, primary screen, biochemical, small-molecule microarray, 635 nm fluorescence (AID 1105).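 Also: score merges emission near 667 nm and signal to noise per printed spot across three slides.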 Conditions: FSTL3 binding, higher = more signal.
The target of assay [19] is Dickkopf-related protein 1 (Homo sapiens) (UniProt O94907). The assay can be described thus: DKK1 binders on small-molecule microarrays, primary screen, biochemical, small-molecule microarray, 635 nm fluorescence scan (AID 1106).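 Also: score merges emission near 667 nm with signal to noise over three replicate slides.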 Conditions: DKK1 binding, higher = more signal.
Assay [20] deals with Inhibin beta A chain (activin A). The assay can be described thus: INHBA (activin A) binders on microarrays, primary screen, biochemical, small-molecule microarray, 635 nm fluorescence scan (AID 1107).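 Also: mouse activin A protein probed at 4.33 µg/mL on printed slides; score merges bound-protein fluorescence near 667 nm with spot signal-to-noise.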 The conditions noted are these: small-molecule microarray binding, higher = more signal.

Sequence of Torsin-1A-interacting protein 2 (Homo sapiens) (Q8NFQ8 whole entry, looked up): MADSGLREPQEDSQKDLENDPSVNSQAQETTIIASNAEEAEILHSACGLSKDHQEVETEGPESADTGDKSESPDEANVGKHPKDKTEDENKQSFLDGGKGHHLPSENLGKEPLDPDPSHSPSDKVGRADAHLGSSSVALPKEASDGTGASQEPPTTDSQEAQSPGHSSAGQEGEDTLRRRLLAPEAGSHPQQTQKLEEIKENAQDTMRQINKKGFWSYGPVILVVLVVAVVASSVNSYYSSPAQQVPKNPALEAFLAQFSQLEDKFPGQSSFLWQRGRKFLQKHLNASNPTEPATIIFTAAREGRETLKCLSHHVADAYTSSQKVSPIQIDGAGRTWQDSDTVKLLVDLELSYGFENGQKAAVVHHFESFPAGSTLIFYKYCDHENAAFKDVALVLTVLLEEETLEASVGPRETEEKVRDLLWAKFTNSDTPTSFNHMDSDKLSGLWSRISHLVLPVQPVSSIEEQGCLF
Sequence of Follistatin-related protein 3 (Homo sapiens) (O95633 whole entry, looked up): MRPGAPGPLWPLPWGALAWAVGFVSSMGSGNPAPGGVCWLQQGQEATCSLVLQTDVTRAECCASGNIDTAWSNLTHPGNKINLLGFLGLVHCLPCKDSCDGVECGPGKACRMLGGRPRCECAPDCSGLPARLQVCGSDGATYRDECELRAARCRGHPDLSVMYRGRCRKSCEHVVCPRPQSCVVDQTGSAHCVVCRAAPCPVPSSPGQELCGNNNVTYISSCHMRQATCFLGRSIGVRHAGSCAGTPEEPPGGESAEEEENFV
Sequence of Neurogenic locus notch homolog protein 3 (Homo sapiens) (Q9UM47 whole entry, looked up): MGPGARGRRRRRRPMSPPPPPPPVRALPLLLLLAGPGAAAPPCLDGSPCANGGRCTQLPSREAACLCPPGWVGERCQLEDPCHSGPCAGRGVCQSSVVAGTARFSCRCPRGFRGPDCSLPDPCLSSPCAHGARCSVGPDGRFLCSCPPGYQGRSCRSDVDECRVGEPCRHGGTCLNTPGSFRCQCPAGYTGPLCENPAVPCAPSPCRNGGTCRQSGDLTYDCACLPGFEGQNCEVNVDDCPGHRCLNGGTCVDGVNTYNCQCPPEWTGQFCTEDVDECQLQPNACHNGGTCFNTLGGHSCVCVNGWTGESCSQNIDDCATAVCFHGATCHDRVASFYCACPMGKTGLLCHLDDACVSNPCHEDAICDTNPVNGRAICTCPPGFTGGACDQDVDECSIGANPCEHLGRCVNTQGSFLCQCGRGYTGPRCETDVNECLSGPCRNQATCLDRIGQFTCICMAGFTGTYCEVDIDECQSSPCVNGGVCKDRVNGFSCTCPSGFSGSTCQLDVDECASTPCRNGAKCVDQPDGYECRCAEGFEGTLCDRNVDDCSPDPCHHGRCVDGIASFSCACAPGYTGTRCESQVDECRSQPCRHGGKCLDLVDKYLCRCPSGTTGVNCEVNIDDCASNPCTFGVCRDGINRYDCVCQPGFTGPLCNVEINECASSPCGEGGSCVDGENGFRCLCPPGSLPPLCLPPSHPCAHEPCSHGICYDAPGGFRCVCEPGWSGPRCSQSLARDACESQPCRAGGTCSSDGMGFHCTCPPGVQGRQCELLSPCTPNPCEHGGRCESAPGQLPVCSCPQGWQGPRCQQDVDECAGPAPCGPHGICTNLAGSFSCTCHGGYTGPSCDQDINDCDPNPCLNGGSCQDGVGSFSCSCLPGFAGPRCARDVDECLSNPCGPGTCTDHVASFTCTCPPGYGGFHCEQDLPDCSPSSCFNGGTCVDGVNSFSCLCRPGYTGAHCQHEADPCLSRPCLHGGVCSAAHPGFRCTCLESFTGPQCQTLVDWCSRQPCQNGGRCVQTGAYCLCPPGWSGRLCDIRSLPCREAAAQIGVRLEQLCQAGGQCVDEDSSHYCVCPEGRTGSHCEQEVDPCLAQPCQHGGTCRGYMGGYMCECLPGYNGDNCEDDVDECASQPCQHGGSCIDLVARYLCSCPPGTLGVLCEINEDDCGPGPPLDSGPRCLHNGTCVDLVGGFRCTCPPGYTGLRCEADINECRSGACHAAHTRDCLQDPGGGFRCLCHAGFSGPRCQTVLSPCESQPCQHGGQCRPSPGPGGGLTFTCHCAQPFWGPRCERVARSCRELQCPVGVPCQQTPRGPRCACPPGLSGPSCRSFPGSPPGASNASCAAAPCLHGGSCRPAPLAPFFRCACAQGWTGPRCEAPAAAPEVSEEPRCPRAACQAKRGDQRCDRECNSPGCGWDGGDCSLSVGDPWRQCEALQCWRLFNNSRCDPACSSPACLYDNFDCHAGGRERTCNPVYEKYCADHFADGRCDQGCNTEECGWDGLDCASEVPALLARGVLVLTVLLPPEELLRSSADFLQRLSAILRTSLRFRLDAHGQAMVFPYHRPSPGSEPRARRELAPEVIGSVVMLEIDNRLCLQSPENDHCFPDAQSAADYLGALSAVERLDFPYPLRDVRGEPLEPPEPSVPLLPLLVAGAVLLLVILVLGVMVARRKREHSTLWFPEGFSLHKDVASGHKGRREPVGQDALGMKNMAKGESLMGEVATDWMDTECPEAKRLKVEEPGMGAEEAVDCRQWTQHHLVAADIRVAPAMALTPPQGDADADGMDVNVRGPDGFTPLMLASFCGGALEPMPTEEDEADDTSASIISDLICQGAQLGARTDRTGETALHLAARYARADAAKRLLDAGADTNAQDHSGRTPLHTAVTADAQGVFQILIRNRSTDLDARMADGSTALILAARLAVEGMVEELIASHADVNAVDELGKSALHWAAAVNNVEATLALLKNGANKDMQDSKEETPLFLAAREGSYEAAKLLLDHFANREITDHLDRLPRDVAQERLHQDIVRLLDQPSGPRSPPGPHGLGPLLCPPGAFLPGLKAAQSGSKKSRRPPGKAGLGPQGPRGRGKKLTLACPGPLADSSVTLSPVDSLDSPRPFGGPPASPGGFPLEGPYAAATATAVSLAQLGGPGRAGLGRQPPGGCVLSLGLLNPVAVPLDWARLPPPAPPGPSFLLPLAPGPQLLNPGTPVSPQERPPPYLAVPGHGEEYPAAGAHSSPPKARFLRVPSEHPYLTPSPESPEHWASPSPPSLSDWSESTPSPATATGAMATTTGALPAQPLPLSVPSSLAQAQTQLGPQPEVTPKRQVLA
Sequence of Epidermal growth factor receptor (Homo sapiens) (P00533 whole entry, looked up): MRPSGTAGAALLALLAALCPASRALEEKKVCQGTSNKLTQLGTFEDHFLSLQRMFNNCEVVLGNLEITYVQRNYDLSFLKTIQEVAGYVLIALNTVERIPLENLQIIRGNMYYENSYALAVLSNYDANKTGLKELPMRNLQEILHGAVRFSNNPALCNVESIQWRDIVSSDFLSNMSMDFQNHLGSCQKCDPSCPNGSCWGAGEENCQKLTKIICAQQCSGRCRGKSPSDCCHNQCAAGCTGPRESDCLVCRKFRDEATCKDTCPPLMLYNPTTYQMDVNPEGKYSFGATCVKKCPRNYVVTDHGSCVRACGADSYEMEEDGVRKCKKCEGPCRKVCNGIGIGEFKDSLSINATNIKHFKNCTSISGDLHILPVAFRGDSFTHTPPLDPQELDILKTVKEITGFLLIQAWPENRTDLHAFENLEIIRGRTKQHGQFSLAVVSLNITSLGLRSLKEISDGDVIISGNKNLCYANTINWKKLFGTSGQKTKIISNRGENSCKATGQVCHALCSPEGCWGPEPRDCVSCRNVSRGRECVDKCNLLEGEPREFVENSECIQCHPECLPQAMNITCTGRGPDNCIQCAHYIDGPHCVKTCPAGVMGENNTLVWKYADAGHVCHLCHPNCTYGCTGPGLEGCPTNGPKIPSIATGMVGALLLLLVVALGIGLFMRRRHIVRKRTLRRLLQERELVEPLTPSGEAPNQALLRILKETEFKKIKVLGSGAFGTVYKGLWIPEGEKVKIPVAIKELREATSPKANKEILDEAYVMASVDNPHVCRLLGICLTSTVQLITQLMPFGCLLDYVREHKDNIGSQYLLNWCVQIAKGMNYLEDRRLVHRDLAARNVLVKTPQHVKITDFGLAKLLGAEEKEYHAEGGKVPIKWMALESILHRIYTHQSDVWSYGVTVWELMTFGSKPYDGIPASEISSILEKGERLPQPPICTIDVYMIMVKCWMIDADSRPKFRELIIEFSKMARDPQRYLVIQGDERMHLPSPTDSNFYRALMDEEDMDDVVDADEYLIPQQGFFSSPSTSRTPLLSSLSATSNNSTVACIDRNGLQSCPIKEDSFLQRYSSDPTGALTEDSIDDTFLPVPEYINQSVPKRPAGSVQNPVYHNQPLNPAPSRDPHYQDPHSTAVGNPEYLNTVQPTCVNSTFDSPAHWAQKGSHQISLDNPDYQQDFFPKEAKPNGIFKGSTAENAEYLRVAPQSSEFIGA
Sequence of Dickkopf-related protein 1 (Homo sapiens) (O94907 whole entry, looked up): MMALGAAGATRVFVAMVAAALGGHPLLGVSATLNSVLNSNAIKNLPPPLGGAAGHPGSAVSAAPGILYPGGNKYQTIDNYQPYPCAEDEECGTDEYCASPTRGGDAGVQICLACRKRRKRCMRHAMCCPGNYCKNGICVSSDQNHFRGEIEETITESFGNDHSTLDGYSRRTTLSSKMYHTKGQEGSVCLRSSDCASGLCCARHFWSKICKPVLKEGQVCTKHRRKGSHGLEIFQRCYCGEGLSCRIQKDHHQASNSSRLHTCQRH
Sequence of Fibroblast growth factor 10 (Homo sapiens) (O15520 whole entry, looked up): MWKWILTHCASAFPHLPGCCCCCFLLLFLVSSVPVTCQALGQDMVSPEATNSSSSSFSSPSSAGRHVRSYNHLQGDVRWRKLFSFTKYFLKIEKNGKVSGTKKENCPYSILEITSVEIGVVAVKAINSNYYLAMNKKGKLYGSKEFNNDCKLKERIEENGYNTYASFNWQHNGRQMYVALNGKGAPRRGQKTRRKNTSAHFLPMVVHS

Turning to `CCCCC(=C=CC[C@@H](O)c1cccc(OCCO)c1)CCO`, the composite z-score in assay [1] was 0.468; in [5] it was 0.111; in [7] it was -0.179; in assay [8], -0.0301; in assay [9], 0.098; in [10], -0.152. The composite z-score in assay [11] was 1.36; in assay [12], -0.252; in assay [13] it was 0.254; in assay [15], 0.504; in assay [16] it was -0.224; in [17], -0.556. Besides, the composite z-score is -0.254 in assay [18], -0.591 in assay [19] and 0.134 in assay [20]. Also, the z-score in [2] is 0.633 (inactive); in [3], 0.111 (inactive); in assay [4], -0.238 (inactive); in [6], 0.863 (inactive); in assay [14] it was 0.413 (inactive).

For the compound `C=CC[C@]1(C(=O)NCc2ccccc2)COC(c2ccc(OCCCO)cc2)=N1`, the composite z-score was 0.822 in [1]; 2.87 in [5]; 0.843 in assay [7]; -1 in [8]; -0.447 in assay [9]; -0.0675 in assay [10]. The composite z-score is 1.49 in assay [11]; 1.43 in assay [12]; 1.6 in assay [13]; -0.215 in assay [15]; -0.9 in [16]; -1.47 in assay [17]. Besides, the composite z-score in assay [18] is 0.101; in [19] it was -0.301; in assay [20], 0.792. For the same compound, the z-score is -1.4 (inactive) in assay [2]; -4.95 (inactive) in [3]; -1.22 (inactive) in assay [4]; 1.34 (inactive) in [6]; 0.589 (inactive) in [14].

For the compound `CN(C)CCCC[C@@H]1NC(=O)[C@H]2C[C@@H](C(=O)O)[C@@H](c3cccc(OCCO)c3)N2C1=O`, the composite z-score worked out at 1.4 in [1]; 2.1 in assay [5]; 0.495 in assay [7]; 1.19 in [8]; 0.87 in assay [9]; 0.169 in assay [10]. Further, the composite z-score in assay [11] came to 1.67; in [12], 0.696; in assay [13], 0.555; in [15] it was 0.702; in assay [16], 1.14; in [17], 0.258. Also, the composite z-score was found to be 0.666 in assay [18], 0.969 in assay [19] and 0.658 in assay [20]. For the same compound, the z-score in [2] was -0.733 (inactive); in [3], -1.36 (inactive); in assay [4] it was 0.102 (inactive); in [6], 0.579 (inactive); in [14], -0.348 (inactive).

As to `NC(=O)N1C(=O)C2C(C1=O)C1C=C(CCCO)C2C(c2ccc(CN3CCCC3)cc2)N1Cc1cccc(OC(F)(F)F)c1` (stereo not given), the composite z-score in [1] is 1.33; in [5], 1.28; in assay [7], 0.0472; in [8] it was 0.623; in assay [9], 0.0057; in assay [10], -0.0286. For the same compound, the composite z-score in assay [11] turned out to be 0.488; in [12], 0.084; in assay [13], 0.263; in assay [15], 0.374; in assay [16], 0.686; in assay [17], 0.634. Besides, the composite z-score in assay [18] stood at 0.719; in assay [19], 0.723; in [20], 1.59. In addition, the z-score in assay [2] is -1.11 (inactive); in assay [3], -2.67 (inactive); in [4] it was -2.1 (inactive); in assay [6] it was 0.489 (inactive); in assay [14] it was -0.443 (inactive).

As for `COC(=O)[C@]1(CO)N=C(c2ccc(OCCCO)cc2)O[C@@H]1c1ccccc1CN=[N+]=[N-]`, the composite z-score is 0.575 in assay [1]; 0.852 in assay [5]; -0.0884 in [7]; 0.227 in [8]; -0.318 in [9]; -0.285 in assay [10]. Moreover, the composite z-score in [11] was 0.853; in assay [12], 0.109; in [13], 0.292; in assay [15], 0.0716; in assay [16], 0.421; in assay [17] it was -0.237. Besides, the results for the composite z-score in assay [18], in assay [19] and in assay [20] were 0.0239, 0.102 and 0.193, respectively. Besides, the z-score in assay [2] is 0.11 (inactive); in assay [3], 0.44 (inactive); in assay [4], 1.85 (inactive); in assay [6], 0.628 (inactive); in [14] it was 0.706 (inactive).

(Values after PubChem BioAssay.)
